HCV inhibitor – HCV inhibition; Huh7.5.1 HCVcc-Cre infection, luciferase reporter, 44 h; Potency, µM (top dose mostly 41.8 µM), usual class: inhibitors; 340,000 compounds, 3.4% hits
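Infectious HCV cell culture screen: compound-treated cells (1,000/well, pre-plated 4 h) are infected with HCVcc-Cre at roughly 0.5 moi and grown 44 h. Infection is quantified by luciferase signal after 15 min substrate incubation at room temperature.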
Lassa entry inh – blocks Lassa virus binding to or entry into cells; Potency, µM (series often up to 37.9 µM), hits mostly inhibitors; Lassa virus pseudotype entry inhibition, cell reporter; 300,000 compounds, 1.2% hits; calls by dose curve; tested in HEK293 cells; note: nearly all actives have a fitted effect of over 50% in size
HCMV inh – inhibitors of human cytomegalovirus. HFF cells, HCMV-luciferase reporter, 72 h; active compounds read low. activity change, negative = inhibition, % at 57.5 µM. 410,000 compounds, 4.5% hits. AID 1259415; in the data active = activity change below about -60%; inconclusive = no clear call, values can overlap the other calls; inactive = above about -39%
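Cell-based, HFFs, 1000 cells/well, 16 h 37C; cpds in DMSO + HCMV-luc, MOI 1 PFU/cell; 72 h 37C; OneGlo luminescence after 5 min RT; norm. to buffer vs Salinomycin 10uM.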
Marburg entry inh – inhibitors of Marburg virus binding or cell entry; Marburg virus pseudotyped entry inhibition, cell reporter; Potency, µM (titrated, usually from 37.8 µM), hits mostly inhibitors; 300,000 compounds, 1.8% hits; calls by dose curve; tested in HEK293 cells
Pf growth 96h – P. falciparum growth inhibition at 96 hours; P. falciparum luciferase reporter growth, 96 h; 320,000 compounds, 6.9% hits; AID 504834; Potency, µM (series often up to 28.7 µM), hits mostly inhibitors
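P. falciparum expressing integrated firefly luciferase, in erythrocytes at 2% hematocrit, 0.05% parasitemia, incubated with compounds 96 h at 37 C, 5% CO2. Growth inhibition read as loss of luminescence; two-generation exposure targets delayed-death apicoplast inhibitors.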
Pf growth 48h – P. falciparum growth inhibition at 48 hours (one generation) | P. falciparum luciferase growth in erythrocytes, 48 h | Potency, µM (highest dose often 28.7 µM), most hits filed as inhibitors | 310,000 compounds, 5.9% hits
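First compound was added to culture medium, then infected red cells at 0.1% parasitemia and 2% hematocrit (final). After incubation at 37 C under 5% CO2, luciferase detection reagent was dispensed and light output recorded.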
Numbers stand for hits; i = inactive; ? = inconclusive; nt = no result given; [ ] = remark or other dose. Rows were chosen to be rich in hits. Some 14% of all compounds tested hit in one or more screens of this group. Unless noted, calls come from the whole dose curve; as a rule, active = well fitted inhibition curve with a large enough effect; inconclusive = small, poorly fitted or top-dose-only effect, or another doubt; inactive = no such curve, though single readings can be large or run the other way.

SMILES	HCV inhibitor	Lassa entry inh	HCMV inh	Marburg entry inh	Pf growth 96h	Pf growth 48h
Cc1ccsc1C(=O)OC(C)C(=O)Nc1ccc(Cl)cn1 (configuration not stated)	i	i	i	?	nt	nt
Cc1ccc(Cn2cc(/C=C(/C#N)C(=O)Nc3cccc(Cl)c3)c3ccccc32)cc1	nt	i	i	nt	nt	nt
CCCCN(CC)c1nc(-c2ccccc2F)nc2ccccc12	nt	i	i	nt	nt	nt
Clc1ccc(N/N=C/c2cccnc2)cc1	i	?	i	?	?	i
O=C(Cn1cc2c(n1)CCCCC2)Nc1c(F)c(F)cc(F)c1F	i	nt	i	nt	15µM	nt
Cc1cccc(C)c1NC(=O)C1c2ccccc2OCC(=O)N1C1CC1 (configuration not stated)	nt	nt	i	nt	nt	nt
CCOC(=O)c1cc(-c2ccc(C)cc2)n(CCC(=O)NCc2ccccc2)c1C	nt	nt	i	i	nt	nt
COc1ccc(/C=C/C(=O)Nc2ccccc2C(=O)O)cc1OC	i[8.37 µM]	1.3µM	-81	1.5µM	?	i
CC1=C(C(=O)N2CCCCCC2)CC(CC(=O)NCc2cccs2)C(=O)N1Cc1ccccc1 (configuration not stated)	nt	nt	i	nt	nt	nt
Cc1ccccc1S(=O)(=O)NC(=O)C1(C)CCN1C(=O)c1cccc(F)c1 (configuration not stated)	nt	nt	i	nt	nt	nt
CN(C1=C(NC(=O)c2ccc(Cl)cc2)C(=O)c2ccccc2C1=O)c1ccccc1	?	?	i	?	?	1.9µM
ON=C1c2ccccc2-c2ccc(Br)cc21	?	i	-63	i	nt	nt
CCC/C=C/c1ccc(CN2C(C)C(=O)N(Cc3cn(CC4CCCCC4)nn3)CCS2(=O)=O)cc1 (configuration not stated)	nt	nt	i	nt	nt	nt
O=C(CSCc1cccc(Br)c1)N=Nc1c(O)[nH]c2ccccc12	?	?	i	i	i	i
O=C(NC1CCCCC1)C(c1cccnc1)N(C(=O)CCl)c1cccc(Cl)c1 (configuration not stated)	0.89µM	?	-104	?	?	?
COc1ccc(OCCn2c(=N)n(CCO)c3ccccc32)cc1	i	i	i	?	nt	i
COC(=O)C1=C(C)N(Cc2ccccc2)C(=NCc2ccc3c(c2)OCO3)N[C@H]1c1ccccc1	?	nt	i	nt	?	i
CN(C)CCNC(=O)c1csc(Nc2cccc3ccccc23)n1	i	?	?	10µM	?	?
COC(CN(C)C(C(=O)NC1CCCCC1)c1ccccc1)OC (configuration not stated)	i	i	i	i	i	i
Cc1ccc(Cl)cc1NC(=O)Cn1cc2c(n1)CCCCC2	nt	i	i	i	nt	nt
C#CCCc1ccccc1/C=[N+](/C)[O-]	i	nt	i	nt	i	?
CC1(C)Cc2c(c(N3CCCC3)nc3sc(C(=O)Nc4ccccc4)c(N)c23)CO1	i	nt	i	nt	13µM	15µM
CCOC(=O)C1=C(CN2CCN(c3ccc(OC)cc3)CC2)NC(=O)NC1c1ccc(OC)cc1 (configuration not stated)	nt	i	i	nt	nt	nt
Cc1cc(C)c(S(=O)(=O)ON2C(=O)c3ccccc3C2=O)cc1C	i	i	-81	?	i	i
COc1ccc(N(C)C(=S)Nc2ccc3nc(C)c(C)nc3c2)cc1	i	?	i	?	2.3µM	i
SMILES	HCV inhibitor	Lassa entry inh	HCMV inh	Marburg entry inh	Pf growth 96h	Pf growth 48h
Oc1ccc(Nc2nc(-c3ccc(Cl)cc3)nc3ccccc23)cc1	nt	?	-61	?	nt	nt
NC1=NN=C(c2ccc3c(c2)OCCO3)CS1	i	7.08µM	i	11.2µM	i	i
Fc1ccc(NC(=S)N2CCN(C/C=C/c3ccccc3)CC2)c(F)c1	?	nt	i	nt	i	?
Cc1ncc(CO)c(CNc2ccc(Oc3ccccc3)cc2)c1O	11µM	?	-70	i	i	?
CCCCCCCCCCCCOC(=O)C[N+](C)(C)C	i	i	i	i	i	?
CN1C(=S)SC(/[N+]([O-])=C\c2ccccc2F)C1(C)C (configuration not stated)	i	nt	i	nt	i	i
Cc1cccc(C)c1NC(=O)CCN1C(=O)C2C3CCC(C3)C2C1=O (configuration not stated)	i	i	i	i	i	i
Cc1ccc(-c2n[nH]c(=O)c3ccccc23)cc1S(=O)(=O)NCCO	?	i	i	i	nt	i
CC(C)CC(=O)Nc1ncc([N+](=O)[O-])s1	i	i	i	?	i	i
CCN1C(=O)[C@@H]2[C@@H](c3ccc(-c4ccc(C(C)=O)cc4)cc3)N3CCCC[C@@]3(C(=O)OC)[C@@H]2C1=O	?	nt	i	nt	11.7µM	10.4µM
O=C1NC[C@H](Cc2ccccc2)N(C[C@H]2CCCN2C[C@H](Cc2ccc(O)cc2)N2C[C@H](Cc3ccc(O)cc3)N(CC3CCCCCC3)C(=O)C2=O)C1=O	i	nt	?	nt	nt	nt
CC1CCCN(CCCNC(=O)c2cc3c(s2)-c2ccccc2OC3)C1 (configuration not stated)	11µM	?	-67	3.2µM	i	?
Cc1ccc(-n2c(C)cc(C(=O)C(=O)Nc3ccccc3)c2C)c(C)c1	nt	i	?	i	nt	nt
CCCCC(=O)Nc1nnc(S(=O)(=O)N(CC)c2cc(C)cc(C)c2)s1	nt	i	i	nt	nt	nt
Cc1c(C(=O)NCCCN2CCOCC2)sc2nc(-c3ccc(F)cc3)cn12	10µM	i	i	i	?	?
Cc1ccc(C(C)C)cc1OCC(=O)Nc1ccc(-n2cnnn2)cc1	i	i	i	i	?	i
N#C/C(=C\c1ccc(OCc2ccc(C(=O)O)cc2)cc1)C(=O)N1CCOCC1	i	1.8µM	i	0.92µM	i	i
Cc1cccc(-n2c(=O)c3c(c4cc(C)ccc4n3C)n(CC(=O)NCC3CCCO3)c2=O)c1 (configuration not stated)	nt	i	-106	nt	nt	nt
Cc1cc(C=O)c(C)n1C1CCCCC1	i	i	i	?	i	nt
N#Cc1cc([N+](=O)[O-])ccc1NC(=O)COC(=O)C1CCC(=O)N1 (configuration not stated)	i	i	i	i	nt	nt

Bioassay records as filed in PubChem BioAssay.
